In PubChem BioAssay AID583 (Sanford-Burnham Center for Chemical Genomics, 2007):
Where “and” joins values, the source holds several entries; their conditions need not be identical. Equal values may be shown once. Screen size: about 140,000 compounds; about 80 (0.06%) were called active. Rule as the data show it: active = displacement above about 50%; inactive = the rest. Shown is part of a subset that was picked to be rich in actives.

What follows are compounds tested against Heat shock 70 kDa protein 1A (Homo sapiens) (UniProt P0DMV8) (assay: Hsp70 inhibitors, probe displacement, primary screen, biochemical, fluorescence polarization (AID 583;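 also: plate controls were vehicle for no effect and reference ligand for full effect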)). Conditions: mP, at 20 µM, stronger effect = higher value.
Chain of Heat shock 70 kDa protein 1A (Homo sapiens) (P0DMV8 whole entry, looked up): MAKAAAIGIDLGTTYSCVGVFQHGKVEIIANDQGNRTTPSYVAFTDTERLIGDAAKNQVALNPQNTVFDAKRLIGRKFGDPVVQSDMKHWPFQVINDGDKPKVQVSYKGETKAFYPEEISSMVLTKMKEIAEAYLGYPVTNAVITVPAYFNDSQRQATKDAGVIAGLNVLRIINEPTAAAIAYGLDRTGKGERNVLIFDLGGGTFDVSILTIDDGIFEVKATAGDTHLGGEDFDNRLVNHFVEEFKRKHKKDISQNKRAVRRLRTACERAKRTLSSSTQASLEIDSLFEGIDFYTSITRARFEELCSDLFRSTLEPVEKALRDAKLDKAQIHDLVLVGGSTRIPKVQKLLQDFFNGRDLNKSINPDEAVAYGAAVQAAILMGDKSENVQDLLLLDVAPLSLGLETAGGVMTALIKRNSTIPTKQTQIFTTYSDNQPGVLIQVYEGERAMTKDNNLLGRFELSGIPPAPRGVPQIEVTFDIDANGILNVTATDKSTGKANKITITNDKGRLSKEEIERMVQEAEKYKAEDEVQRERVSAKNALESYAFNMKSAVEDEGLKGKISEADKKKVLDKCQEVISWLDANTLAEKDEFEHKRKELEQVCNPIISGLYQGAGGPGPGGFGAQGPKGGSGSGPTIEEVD
In the case of O=C1NC(=S)N(c2ccccc2)C(=O)/C1=C/c1ccco1, the displacement is reported as 83.4% (active). COC(=O)C[C@]1(C(=O)OC)CN(C#N)N(c2ccc(Cl)cc2)C12c1ccccc1-c1ccccc12 was tested, and the displacement was 10.7% (inactive). In the case of COc1ccccc1N1CCN(Cc2ccccc2F)CC1, the displacement is reported as -0.6% (inactive). For c1ccc(CN2CCN(C3CCCCC3)CC2)cc1, the displacement was -0.7% (inactive). For CCOc1ccc(N2C(=O)/C(=C/c3ccc(C)cc3)C(=O)NC2=S)cc1, the displacement was -3.1% (inactive). For Cc1cccc(N2C(=O)NC(=O)C(=Cc3ccco3)C2=O)c1, the displacement was 9.1% (inactive). For O=C1NC(=S)N(c2ccccc2F)C(=O)C1=Cc1ccco1, the displacement was 96.8% (active). In the case of CCOc1ccc2ccccc2c1/C=C1\C(=O)NC(=S)N(c2ccccc2)C1=O, the displacement is reported as 3.3% (inactive). In the case of CCN1C(=O)/C(=C/c2cccn2C)C(=O)NC1=S, the displacement is reported as 72.7% (active). With O=C1NC(=S)N(c2cccc(Br)c2)C(=O)/C1=C/c1cccs1 the displacement was -3% (inactive). With c1cc(CN2CCN(C3C4CC5CC(C4)CC3C5)CC2)ccn1 (stereo not given) the displacement was 5.7% (inactive). With CCOc1ccc(N2C(=O)NC(=O)/C(=C\c3ccc(C)o3)C2=O)cc1 the displacement was -5.2% (inactive). For Cc1cccnc1NC1=NCC(C)S1 (stereo not given), the displacement was 3.9% (inactive). In the case of CCc1nc2ccccc2c(=O)n1-c1ccc2ccccc2c1, the displacement is reported as 0.4% (inactive). With CCOc1ccc(N2C(=O)/C(=C/c3cc(Cl)ccc3O)C(=O)NC2=S)cc1 the displacement was 0.9% (inactive). For O=C1NC(=S)N(c2cccc(Br)c2)C(=O)/C1=C/c1ccco1, the displacement was 95.8% (active). CCN1C(=O)/C(=C/c2ccoc2)C(=O)NC1=S was tested, and the displacement was 73.6% (active). In the case of Cn1cccc1/C=C1/C(=O)NC(=S)N(c2ccc(Cl)cc2)C1=O, the displacement is reported as 36.4% (inactive). In the case of O=C1NC(=S)N(c2cccc(Cl)c2)C(=O)/C1=C/c1ccc(Cl)cc1, the displacement is reported as -2.1% (inactive). In the case of Cc1c(C(=O)N2CCC3(CC2)OCCO3)sc2ncnc(N(C)c3ccccc3)c12, the displacement is reported as 0.4% (inactive). COc1ccc(CN2C(=O)NC(=O)/C(=C\c3ccoc3)C2=O)cc1 was tested, and the displacement was -10% (inactive). CCOc1ccc(NC(=S)NC2CN3CCC2CC3)cc1 (stereo not given) was tested, and the displacement was -0.4% (inactive). For CN1C(=O)NC(=O)/C(=C/c2ccc(I)o2)C1=O, the displacement was 9.4% (inactive). With CC(C)c1ccc(N2C(=O)NC(=O)/C(=C/c3ccco3)C2=O)cc1 the displacement was -1.4% (inactive). With CCOc1ccc(N2C(=O)/C(=C/c3ccc(Br)o3)C(=O)NC2=S)cc1 the displacement was 84.5% (active). For CCC(=O)N1N=C2C3CCN(CC3)C2C1c1ccc([N+](=O)[O-])cc1 (stereo not given), the displacement was -5.5% (inactive). With CC(C)(C)c1ccc(OCCOc2ccccc2C=C2C(=O)NC(=O)NC2=O)cc1 the displacement was -4.4% (inactive). CN1CCN(c2nccc3c2ncn3C)CC1 was tested, and the displacement was -5.2% (inactive). For O=C1NC(=O)N(c2cccc(Br)c2)C(=O)/C1=C/c1ccco1, the displacement was 98.6% (active). O=C1NC(=O)N(c2ccc(Cl)cc2)C(=O)/C1=C/c1ccc(Br)o1 was tested, and the displacement was -0.1% (inactive). CCC1(Cc2ccccc2)C(=O)NC(=O)NC1=O was tested, and the displacement was 1.5% (inactive). With O=C1CN=C(c2cccs2)c2c(sc3c2CCCC3)N1 the displacement was 0.2% (inactive). C=CCN1C(=O)/C(=C\c2cccn2-c2ccc([N+](=O)[O-])cc2)C(=O)NC1=S was tested, and the displacement was 20.3% (inactive). In the case of CCOC(=O)C1C(=O)NC2(C)CC1c1cc(OC)ccc1O2 (stereo not given), the displacement is reported as 7.2% (inactive). C=CCN1C(=O)/C(=C\c2cccs2)C(=O)NC1=S was tested, and the displacement was 2.1% (inactive). CN(C)c1ccc(C=C2C(=O)NC(=S)N(c3ccccc3F)C2=O)cc1 was tested, and the displacement was -0.7% (inactive). CC(C)C12CN3CCN(CC(C3)C1O)C2 (stereo not given) was tested, and the displacement was 5.4% (inactive) and 5.3% (inactive). For CCOc1ccc(N2C(=O)/C(=C/c3ccco3)C(=O)NC2=S)cc1, the displacement was 92% (active). With CCOc1ccc(N2C(=O)/C(=C/c3ccc(C)o3)C(=O)NC2=S)cc1 the displacement was -26.6% (inactive). For COc1ccc(N2C(=O)/C(=C/c3ccc(I)o3)C(=O)NC2=S)cc1, the displacement was 92% (active). With O=C1NC(=S)N(c2ccc(F)cc2)C(=O)/C1=C/c1ccc(Br)o1 the displacement was 68.7% (active). With CCC(C)N=Cc1c(O)n(-c2ccccc2)c(=O)[nH]c1=O (stereo not given) the displacement was -0.1% (inactive). For O=C1NC(=S)N(c2cccc(Br)c2)C(=O)/C1=C/C=C/c1ccccc1, the displacement was -13.2% (inactive). C#CCNc1ccncc1S(=O)(=O)NC(=O)NC(C)C was tested, and the displacement was 5.1% (inactive). For CN1C(=O)NC(=O)/C(=C/c2ccc(Br)o2)C1=O, the displacement was 2.1% (inactive). CN1C(=O)C(=Cc2cccn2-c2cccc([N+](=O)[O-])c2)C(=O)N(C)C1=O was tested, and the displacement was -8.6% (inactive). For Cc1ccc(C=C2C(=O)NC(=S)N(c3ccccc3F)C2=O)s1, the displacement was -0.4% (inactive). In the case of C=CCN1C(=O)/C(=C\c2cccn2-c2cccc([N+](=O)[O-])c2)C(=O)NC1=S, the displacement is reported as 60.8% (active). In the case of C=CCN1C(=O)NC(=O)C(=Cc2cccn2C)C1=O, the displacement is reported as 0.2% (inactive). For COc1cc(/C=N/n2cnnc2)ccc1OC(=O)N(C)C, the displacement was 0.2% (inactive). For O=C1NC(=O)N(c2ccccc2)C(=O)/C1=C/c1ccoc1, the displacement was -9.7% (inactive). O=S(=O)(c1ccccc1)N1CC1c1ccccc1 (stereo not given) was tested, and the displacement was 0.1% (inactive). For CN1C(=O)C(C2c3ccccc3C(=O)N2Cc2ccccc2)C(=O)N(C)C1=O (stereo not given), the displacement was -7% (inactive). In the case of CCOC(=O)N1CCN(C(C)C(=O)c2c[nH]c3ccccc23)CC1 (stereo not given), the displacement is reported as -0.3% (inactive). For COc1ccc(N2C(=O)/C(=C/c3ccc(-c4cc(C(=O)O)ccc4Cl)o3)C(=O)NC2=S)cc1, the displacement was 5% (inactive).
